Most compounds without a hit are left out; they make up all but 7.8% or so of the library.
PD-1 reverse act: activators reversing PD-1 mediated T-cell inhibition, primary screen, luminescence, primary human CD4 T cells, PD-L1 beads; CellTiter-Glo 96 h; activation, % (no concentration beside the values); 29,000 tested, under 10 active; AID 2316, 2010; call rule not given here;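 also: 0% = median vehicle wells and 100% = positive control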
MITF inhib: inhibitors of MITF, primary screen, MITF inhibitor project, cell-based, luminescence; AID 2240, 2010; TRPM1 promoter luciferase, 24 h; inhibition, % (test concentration not listed); 37,000 tested, 0.28% active; in the data active = inhibition above about 85%; inconclusive = no clear call, values can overlap the other calls; inactive = below about 68%;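 also: human melanocyte line stably carrying TRPM1 promoter luciferase reporter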
Shh pathway inh: Hedgehog pathway signaling inhibitors, primary screen, luminescence, Shh-LIGHT2 cells, Gli-luciferase; Shh-LIGHT2 Gli-luciferase reporter, 30 h; inhibition, % (test concentration not listed); 22,000 tested, 2.1% active;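 active = mean inhibition across valid replicates above about 65%, limit read from the data; inconclusive = mean under the limit, yet half or more replicates past it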;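 also: pathway switched on by Shh-conditioned medium diluted 1 in 25 in low serum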
NOMO-1 viab: NOMO-1 AML cell viability reduction, primary screen, STK33 inhibitor project, CellTiter-Glo luminescence | inhibition, % (test concentration not listed) | NOMO-1 AML viability, 72 h | 37,000 tested, 7.5% active; in the data active = inhibition above about 80%; inconclusive = no clear call, values can overlap the other calls
The depositor's hits bear a star; u = inconclusive; x = no result shown.

SMILES | PD-1 reverse act | MITF inhib | Shh pathway inh | NOMO-1 viab
C=CCSc1nnc2c(n1)OC(c1ccc(-c3ccc(F)cc3)o1)N(C(C)=O)c1ccccc1-2 (configuration not stated) | 0 | -3 | 9 | 35
CCc1c(O)nc(SCC(=O)N(c2ccccc2)c2ccccc2)[nH]c1=O | 1 | -17 | x | 30
Cc1ccc(Oc2ncc(C(F)(F)F)cc2Cl)c2c1CCC2 | -1 | -11 | -4 | u
C[C@@H]1CN([C@H](C)CO)C(=O)c2cc(NC(=O)Nc3ccc(C(F)(F)F)cc3)ccc2O[C@@H]1CN(C)CC1CCCCC1 | -6 | 3 | x | 126*
O=[N+]([O-])c1nn(-c2ccccc2)n(O)c1=NCc1ccco1 | -2 | -23 | x | 34
CCC(NC(=O)c1cc(OC)c(OC)c(OC)c1)C12CC3CC(CC(C3)C1)C2 (configuration not stated) | -7 | 0 | 16 | 15
O=C(N1CCCc2ccccc21)C(F)(F)F | 0 | -32 | 20 | -6
Cc1cc2c(c(Sc3ccc(Cl)cc3)n1)C(=O)NC2=O | -8 | -5 | -54 | u
O=C(CSc1ccccn1)Nc1ccccn1 | 0 | -55 | -40 | -3
C[C@@H]1CN([C@H](C)CO)C(=O)c2cc(NC(=O)Nc3ccc(C(F)(F)F)cc3)ccc2O[C@@H]1CN(C)C(=O)Nc1ccc(C(F)(F)F)cc1 | x | 55 | -51 | 94*
C[C@@H]1CN([C@H](C)CO)C(=O)c2cc(NC(=O)Nc3ccccc3)ccc2O[C@@H]1CN(C)Cc1ccc(C(=O)Nc2ccccc2N)cc1 | -3 | 11 | x | 109*
C[C@@H]1CN([C@H](C)CO)C(=O)c2cccc(NC(=O)Nc3ccc(C(F)(F)F)cc3)c2O[C@H]1CN(C)Cc1ccc2c(c1)OCO2 | -8 | 63 | 20 | 104*
Cc1cc(C)cc(N(C(C)C(=O)O)S(C)(=O)=O)c1 (configuration not stated) | 2 | -6 | x | -12
O=C(Nc1cccc(-c2nc3ccccc3c(=O)o2)c1)C1CCCCC1 | 1 | -4 | -19 | 15
Cc1ccc2c(c1)C(C)(C)C1(C)N(Cc3ccccc3)C(=O)CN21 (configuration not stated) | 2 | 4 | x | 9
Cc1ccc(S(=O)(=O)N(C)C[C@H]2Oc3ccc(NC(=O)Nc4ccc5c(c4)OCO5)cc3CC(=O)N([C@@H](C)CO)C[C@@H]2C)cc1 | -1 | 4 | 2 | 23
O=C1c2c(O)ccc(O)c2C(=O)c2c(NCCNCCO)ccc(NCCNCCO)c21 | x | 96* | 3 | 120*
C[C@@H]1CN([C@H](C)CO)C(=O)c2cccc(NC(=O)Nc3ccc(C(F)(F)F)cc3)c2O[C@@H]1CN(C)Cc1ccc2c(c1)OCO2 | -4 | 1 | -25 | 104*
COc1c(O)cc2oc3cc(O)c(CC=C(C)C)c(O)c3c(=O)c2c1CC=C(C)C | -14 | 50 | 11 | 98*
C=C1C2=C(O[C@H](/C(C)=C/C(C)CC(C)CC)[C@@H](O)[C@@H]2O)C(=O)N1OC (some centres not stated) | 0 | -2 | 19 | 107*
C[C@H]1CN([C@@H](C)CO)C(=O)c2cc(NC(=O)Nc3ccc(C(F)(F)F)cc3)ccc2O[C@H]1CN(C)C(=O)Nc1ccc(F)cc1 | 0 | 31 | 8 | 76
CC(NC(=O)COc1ccccc1C(C)(C)C)c1ccccc1 (configuration not stated) | 0 | 13 | 35 | 115*
C[C@H]1CN([C@@H](C)CO)C(=O)Cc2cc(NC(=O)CCCCCC(=O)Nc3ccccc3N)ccc2O[C@H]1CN(C)Cc1ccc(Cl)c(Cl)c1 | 2 | 3 | x | 127*
C=CCSc1c2c(c(C#N)c3nc4ccccc4n13)CCC2 | -8 | 62 | -6 | 59
COc1ccc2c(c1)c(=O)oc1cc(OCC(=O)Nc3cc(C)cc(C)c3)ccc12 | x | -13 | x | 94*
SMILES | PD-1 reverse act | MITF inhib | Shh pathway inh | NOMO-1 viab
C[C@H]1CN([C@@H](C)CO)C(=O)c2cccc(NC(=O)Nc3ccc(C(F)(F)F)cc3)c2O[C@H]1CN(C)Cc1ccc(Oc2ccccc2)cc1 | x | -6 | -13 | 75
COc1ccc(N2C(=O)Cc3ccc(OC)cc3C2=O)cc1 | 4 | 1 | -26 | 120*
O=C(COc1ccc(S(=O)(=O)N2CCOCC2)cc1)Nc1ccc(Cl)c(C(F)(F)F)c1 | -3 | 19 | x | 129*
O=C(CCNc1ccc(Oc2ccccc2)cc1)c1ccco1 | -7 | 38 | x | 131*
C[C@@H]1CN([C@@H](C)CO)C(=O)Cc2cc(NC(=O)Nc3ccc4c(c3)OCO4)ccc2O[C@@H]1CN(C)Cc1ccc(C(=O)Nc2ccccc2N)cc1 | -2 | -30 | x | 101*
COc1ccccc1-c1c(C(F)(F)F)oc2cc(OCC(=O)OC(C)C)ccc2c1=O | x | 0 | x | 96*
C[C@H](CO)N1C[C@H](C)[C@@H](CN(C)Cc2ccc3c(c2)OCO3)Oc2c(NC(=O)Nc3ccc(C(F)(F)F)cc3)cccc2C1=O | x | 42 | 13 | 104*
O=C(OC1(C#CCN2CCCCC2)CCCCC1)c1ccccc1 | -6 | 59 | 59 | 117*
CSc1cccc(NC(=O)CSc2nnc(-c3ccco3)n2C)c1 | 1 | -6 | x | -15
CC(C)=CCc1c(O)c(CC=C(C)C)c2c(c1O)C(=O)CC(c1ccc(O)cc1O)O2 (configuration not stated) | -2 | 16 | -2 | 116*
Cc1ccn(CN2CCN(Cn3ccc(C)n3)C2=S)n1 | 1 | -5 | x | 6
C[C@@H]1CN([C@H](C)CO)C(=O)c2cc(NC(=O)Nc3ccc(C(F)(F)F)cc3)ccc2O[C@@H]1CN(C)C(=O)Nc1ccc2c(c1)OCO2 | -1 | 35 | 4 | 95*
C[C@H](CO)N1C[C@H](C)[C@@H](CN(C)Cc2ccc3c(c2)OCO3)Oc2c(NC(=O)Nc3ccc(F)cc3)cccc2C1=O | -4 | -6 | -44 | 72
C[C@@H]1CN([C@H](C)CO)C(=O)c2cc(NC(=O)CCC(F)(F)F)ccc2O[C@H]1CN(C)Cc1ccc(Oc2ccccc2)cc1 | x | 16 | x | 85*
Cc1cc(C)c2oc(-c3ccc(NC(=O)COc4ccc(Br)cc4)cc3O)nc2c1 | 0 | -27 | -219 | 13
O=C(CSc1nnnn1-c1ccccc1)Nc1ccc(Br)c(Cl)c1 | x | -7 | x | -8
C[C@@H]1CN([C@@H](C)CO)C(=O)c2cccc(NC(=O)Nc3cccc4ccccc34)c2O[C@H]1CN(C)S(=O)(=O)c1ccc(F)cc1 | -1 | 7 | -41 | 15
C=C1C(=O)O[C@@H]2/C=C(/CO[C@@H]3O[C@H](CO)[C@@H](O)[C@H](O)[C@H]3O)CC/C=C3\C[C@H](OC3=O)[C@@H]12 | 1 | -22 | -7 | -7
